For 64 compounds, inhibition results are on record in PubChem BioAssay AID1626 (SRMLSC, 2009).

Structures are written as SMILES. Out of some 220,000 compounds screened, about 2,000 (0.91%) were called active. Another 2% or so got no clear call; they are omitted. Not all results are given here. Results with a measured potency or affinity are listed apart. A number with no mark means an inactive call. Rule as the data show it: inconclusive = inhibition above about 80% without an active follow-up result; inactive = below that; test concentration not stated here.

The assay can be described thus: M. tuberculosis H37Rv growth inhibitors, H37Rv strain (AID 1626).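 Also: bacteria incubated seven days before Alamar blue readout; 0% = bacteria only wells and 100% = bacteria with antibiotic wells.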 To be noted: stronger effect = higher value, concentration not given here.
For `CC(C)(CO)NCc1ccc(Br)cc1`, the inhibition was 1.99%.

For `C/C(=N/NC(=O)CN1CCN(Cc2ccccc2Cl)CC1)c1ccco1`, the inhibition was -5.99%.

As to `CNC(=O)COC(=O)/C=C/c1ccco1`, the inhibition was -4.68%.

As to `COC(=O)C1CC(=O)N(Cc2ccccc2)C1` (centres undefined), the inhibition is -1.62%.

Take `COc1ccc(C2C(C(=O)OCC(=O)NC(C)(C)C)CCC(=O)N2c2ccc(C)cc2)cc1OC` (centres undefined): the inhibition was 70.3%.

With `CCOC(=O)c1c(NC(=O)C(=O)N/N=C/c2ccc(OCC)cc2)sc2c1CCCCC2`, the inhibition is 2.16%.

As to `O=C(Cc1sc(-c2ccccc2Cl)nc1-c1ccccc1)Nc1ccc(F)cc1`, the inhibition was -0.94%.

Regarding `CC(C)CCN1C(=O)c2ccc(C(=O)NCc3ccco3)cc2C1=O`, the inhibition was 4.17%.

`COc1cc(C2NCCc3c2[nH]c2ccccc32)ccc1OC(C)C` (centres undefined): the inhibition was 1.05%.

Take `COc1ccc(C2NCCc3c2[nH]c2ccccc32)cc1CN1CCc2cc(OC)c(OC)cc2C1C` (centres undefined): the inhibition was 4.52%.

As to `Cc1ccc(N(CC(=O)NCCSc2nc3ccccc3s2)S(=O)(=O)c2ccccc2)c(C)c1`, the inhibition was 9.8%.

Take `COC(=O)c1ccc(/C=C(\C#N)c2nc3ccccc3s2)cc1`: the inhibition was 3.69%.

Take `CNC(=O)Nc1cccc2cccnc12`: the inhibition was -8.8%.

Regarding `Cc1ccc(S(=O)(=O)Nc2cccc3cccnc23)cc1`, the inhibition is -2.94%.

With `CN(CCc1ccccn1)C(=S)Nc1ccc(Cl)c(Cl)c1`, the inhibition is 3.62%.

For the compound `COc1ccc(NS(=O)(=O)c2cnc[nH]2)cc1`, the inhibition was 5.45%.

Turning to `Cc1[nH]n(-c2ccccc2)c(=O)c1C(=O)c1ccccc1`, the inhibition was -0.23%.

Regarding `Cc1[nH]n(-c2ccccc2)c(=O)c1C(=O)c1ccc(Cl)cc1`, the inhibition was -3.87%.

Turning to `CCn1c(=O)c(=O)[nH]c2cc(C(=O)N3CCN(c4ccccc4F)CC3)ccc21`, the inhibition was 7.44%.

For the compound `Nc1ccc(C(=O)OCC(=O)N2c3ccccc3Sc3ccccc32)cc1[N+](=O)[O-]`, the inhibition is -1.19%.

In the case of `Cc1ccc(N=Cc2c(O)n(-c3nccs3)c(=O)c3ccccc23)cc1`, the inhibition is -4.95%.

With `Cc1cccc(C)c1N=Cc1c(O)n(-c2nccs2)c(=O)c2ccccc12`, the inhibition was 2.79%.

Take `Cc1cc(C(=O)N/N=C/c2ccc(-c3ccc(C)c(Cl)c3)o2)n[nH]1`: the inhibition is 56.6%.

Turning to `Clc1ccc(Cl)c(-c2ccc(/C=N/c3ncn[nH]3)o2)c1`, the inhibition is 6.69%.

For `COc1cccc(CN(C)Cc2nc3cc(C(F)(F)F)ccc3c(=O)[nH]2)c1`, the inhibition is 4.79%.

For the compound `CSc1ccc(CN(C)Cc2nc3cc(C(F)(F)F)ccc3c(=O)[nH]2)cc1`, the inhibition was 91.3%.

On to `CC(C)C(=O)NNC(=O)c1c(O)c2ccccc2[nH]c1=O`, for which the inhibition was -10.7%.

With `Cc1cc(C)n(-c2ncc3c(n2)N(CCO)CCOC3=O)n1`, the inhibition is 10.4%.

On to `O=C(/C=C/c1ccc([N+](=O)[O-])cc1)c1cccnc1`, for which the inhibition is 11.1%.

As to `O=C(/C=C/c1cccc(O)c1)c1cccnc1`, the inhibition was 53.2%.

Regarding `O=C(/C=C/c1cccnc1)c1ccc(O)cc1`, the inhibition was -0.25%.

`CN(C)c1ccc(/C=C/C(=O)c2cccnc2)cc1`: the inhibition is 3.22%.

On to `O=C(/C=C/c1ccccc1Cl)c1cccnc1`, for which the inhibition was -7.55%.

In the case of `N#Cc1ccc(/C=C/C(=O)O)cc1`, the inhibition was -0.8%.

As for `O=C(/C=C/c1ccccc1)c1ccccc1`, the inhibition was 10.5%.

On to `CCN(CC)c1ccc(/C=C/C(=O)c2cccnc2)cc1`, for which the inhibition was 16.5%.

`CC(C)(C)CC(C)(C)NC(=S)NC1CCN(Cc2ccccc2)CC1`: the inhibition is -15.9%.

`Cc1ccc(NC(=S)Nc2cccc(-c3n[nH]c(=S)o3)c2)cc1`: the inhibition is 10.2%.

Regarding `O=C(COC(=O)/C=C/c1ccc(Cl)cc1)NCCC1=CCCCC1`, the inhibition is -4.53%.

In the case of `Cc1cccc(C(=O)NCC2CCCO2)c1` (centres undefined), the inhibition is -2.3%.

As to `Cc1ccc(CNC(=O)C(=O)NCC2OCCN2S(=O)(=O)c2cccs2)cc1` (centres undefined), the inhibition is -2.36%.

Take `CCOC(=O)c1c[nH]n(-c2ccc(C)cc2)c1=O`: the inhibition is -7.4%.

Turning to `Cc1onc(-c2ccccc2Cl)c1C(=O)Nc1ncn[nH]1`, the inhibition is 6.99%.

Regarding `CCOC(=O)C1CCCN(Cc2cc(Br)c(OC)cc2OC)C1` (centres undefined), the inhibition was 1.19%.

On to `Cc1cc(C(=O)N(CCC#N)Cc2cccs2)no1`, for which the inhibition was -6.57%.

For the compound `CCOc1ccc(C(C)NC(=O)C2CCC2)cc1` (centres undefined), the inhibition is 1.59%.

`COCc1nnc(SCC(=O)NCc2ccccc2)n1-c1ccccc1`: the inhibition is -6.68%.

Consider `COc1ccccc1NC(=O)C1=C(C)NC2=C(C(=O)CCC2)C1c1ccc2c(c1)OCO2` (centres undefined), for which the inhibition is -0.94%.

Take `O=C(/C=C/c1ccc(Cl)c([N+](=O)[O-])c1)Nc1cccnc1`: the inhibition is -11.5%.

`O=C(/C=C/c1ccc(Cl)c([N+](=O)[O-])c1)NCc1cccnc1`: the inhibition was 2.22%.

As to `Cc1nc(C(=O)Nc2ccc(F)cc2)nn1-c1ccc([N+](=O)[O-])cc1`, the inhibition was -5.91%.

As for `CCC1(C)Cc2ccccc2C(Nc2c(C)n(C)n(-c3ccccc3)c2=O)=N1` (centres undefined), the inhibition was -6.85%.

Consider `Cc1nc(-c2cccc(NC(=O)C3CCCCC3)c2)cs1`, for which the inhibition was -1.02%.

On to `COc1cccc(-c2nc(-c3ccc4c(c3)NC(=O)CO4)cs2)c1`, for which the inhibition was 22.4%.

Regarding `COc1ccccc1Nc1nc(-c2ccc3c(c2)NC(=O)CO3)cs1`, the inhibition was -3.16%.

Turning to `CCC(C(=O)Nc1cc(Cl)c(OC)cc1OC)c1ccccc1` (centres undefined), the inhibition is -3.66%.

On to `CC(=O)OC(C(=O)Nc1ccccc1)C(C)S(=O)(=O)c1ccccc1` (centres undefined), for which the inhibition is -4.23%.

With `O=C(Nc1ccccc1Cl)O/N=C/c1ccncc1`, the inhibition was -1.05%.

As to `CC(C)C(=O)Nc1ccc(C(=O)NNC(=O)NC2CCCCC2)cc1`, the inhibition is -3.11%.

In the case of `COc1cccc(NC2c3ccccc3C(=O)N2Cc2ccccc2Cl)c1` (centres undefined), the inhibition is 8.87%.

As to `O=C(OCc1ccc([N+](=O)[O-])cc1)c1ccc2ccccc2n1`, the inhibition is 40.4%.

For the compound `O=C(COC(=O)c1ccc2ccccc2n1)c1ccc(F)cc1`, the inhibition was -7.45%.

As to `O=C(O)CSc1nc2ccccc2[nH]1`, the inhibition is -9.58%.

As to `O=C(CSc1nc2ccccc2s1)N1c2ccccc2Sc2ccccc21`, the inhibition is 1.29%.

One may read the inhibition as the change of the read-out against control, counted positive when it falls.
